In PubChem BioAssay:

Test: binders of probe aFGF2 on microarray, primary screen, stem cell growth factor project, biochemical, small-molecule microarray, fluorescence 635/667 (AID 1067);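 further: measures binding of biotinylated aFGF2 protein to printed compounds on slides; z-score merges feature fluorescence and signal-to-noise across triplicate slides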
Conditions: higher = more signal
In the case of C[C@@]1([C@@H](NS(=O)(=O)c2cccc3cccnc23)c2ccc(-c3ccccc3)cc2)C[C@H]1C1CCCCC1, the composite z-score is reported as 0.163.
In the case of O=C1O[C@H](c2ccccc2)[C@H](c2ccccc2)N2[C@H]1[C@@H](C(=O)N1CCN(c3ncccn3)CC1)[C@]1(C(=O)Nc3ccc(C#CC4(O)CCCCCC4)cc31)[C@H]2c1ccc(O)cc1, the composite z-score is reported as -0.0125.
C=CCC(OC(C)=O)[C@@H]1[C@@H](N(Cc2ccc(-c3ccccc3)cc2)C(=O)Cc2ccc(OC)cc2)c2cc(OCCCO)ccc2N1C(=O)c1ccc2ccccc2c1 (stereo not given in full) showed a composite z-score of -0.0486.
O=C(NC1CC1)[C@@H]1c2ccccc2C(=O)N(C2CCCCC2)[C@H]1c1ccc(CO)cc1 gave a composite z-score of 0.0611.
COC(=O)[C@@]1(Cc2ccccc2)[C@H]2c3cc(C(=O)N(C)C)n(Cc4nc5ccccc5[nH]4)c3C[C@H]2CN1C(=O)c1ccccc1 gave a composite z-score of 0.214.
With C=CCOC(=O)[C@@H]1[C@H]2C(=O)O[C@H](c3ccccc3)[C@H](c3ccccc3)N2[C@H](c2ccc(OCCOC(=O)[C@@H]3C[C@@H]4C(=O)N[C@@H](CC(C)C)C(=O)N4[C@@H]3c3ccc(O)cc3)cc2)[C@@]12C(=O)Nc1ccc(I)cc12 the composite z-score was -0.0489.
For COCCOC(=O)N1C(=O)[C@@]2(c3cc(C#CCNC(N)=O)ccc31)[C@H](C(N)=O)[C@H]1C(=O)O[C@H](c3ccccc3)[C@H](c3ccccc3)N1[C@@H]2c1ccc(O)cc1, the composite z-score was -0.0899.
C=CCNC(=O)[C@H]1[C@@H]2C(=O)O[C@@H](c3ccccc3)[C@@H](c3ccccc3)N2[C@@H](c2ccc(OCCO)cc2)[C@]12C(=O)Nc1ccc(C#Cc3ccc(OC)cc3)cc12 showed a composite z-score of 0.0566.
With CN1C(=O)C2C=CC(C(O)c3ccc(I)cc3)N(N(c3ccccc3)c3ccccc3)C2C1=O (stereo not given) the composite z-score was -0.0507.
In the case of Cc1ccc(S[C@]2(C(=O)NCc3ccccc3)CC(=O)N(Cc3ccccc3Cl)[C@@H]2c2ccc(CO)cc2)cc1, the composite z-score is reported as -0.0639.
Work on C[C@]1(C(=O)O)c2ccccc2C(=O)N(Cc2cc(C(F)(F)F)cc(C(F)(F)F)c2)[C@H]1c1ccc(CO)cc1 yielded a composite z-score of -0.152.
For COC(=O)C(CC#Cc1ccc2c(c1)[C@]1(C(=O)N2)[C@H](C(N)=O)[C@H]2C(=O)O[C@H](c3ccccc3)[C@H](c3ccccc3)N2[C@@H]1c1ccccc1OCCO)C(=O)OC, the composite z-score was -0.0122.
COC(=O)[C@@]1(Cc2ccc(F)cc2)[C@H]2c3cc(C(=O)N(C)C)n(Cc4ccc(C(F)(F)F)nc4)c3C[C@H]2CN1C(=O)c1ccccc1 showed a composite z-score of 0.0642.
CCN1C(=O)C2CC(=O)C3C(CN(S(=O)(=O)c4ccc(C)cc4)C3c3ccc(C)cc3)C2C1=O (stereo not given) gave a composite z-score of 0.0174.
C=C[C@H](OC)[C@@H](O)c1ccc(OC)c(O)c1 showed a composite z-score of -0.137.
CCCCCN1CC=CC23O[C@@H]4/C=C\CCCOC(=O)C4[C@H]2C(=O)N(CCCCCO)[C@@H]3C1=O (stereo not given in full) showed a composite z-score of -0.103.
Work on CC(C)C[C@H]1NC(=O)CNC(=O)[C@@]23C(=O)N[C@@H](Cc4ccccc4)C2[C@H](C)[C@@]2(C)O[C@H]2C3/C=C/C/C=C\CNC1=O (stereo not given in full) yielded a composite z-score of -0.159.
C=CCNC(=O)[C@@H]1[C@H]2C(=O)O[C@H](c3ccccc3)[C@H](c3ccccc3)N2[C@H](c2ccc(OCCO)cc2)[C@@]12C(=O)Nc1ccc(C#CCNC(N)=O)cc12 showed a composite z-score of -0.22.
CC(C)[Si](C#Cc1ccccc1)(O[C@H](c1ccccc1)c1cn(Cc2ccccc2)nn1)C(C)C gave a composite z-score of -0.123.
Molecule C=C(C(=O)CC[C@@H](OC(=O)c1cccnc1)c1cccc(OCCO)c1)C(C)C has a composite z-score of -0.167.
For CCCCN1CC=CC23O[C@@H]4/C=C\CCC(C)OC(=O)C4[C@H]2C(=O)N(CCO)[C@@H]3C1=O (stereo not given in full), the composite z-score was -0.117.
Molecule O=C/C=C/c1ccc(-c2ccccc2)cc1 has a composite z-score of -0.0785.
Work on COc1cc(CO)cc(I)c1O[C@H]1C=C(C(=O)NCCO)C[C@@H](N(CCN2CCOCC2)C(=O)C2CCCO2)[C@@H]1O (stereo not given in full) yielded a composite z-score of -0.109.
CC(C)C[C@@H]1NC(=O)[C@H]2C[C@@H](C(=O)O)[C@@H](c3cccc(OCCO)c3)N2C1=O showed a composite z-score of -0.083.
In the case of COc1cc(Cc2cc3c(c(CCc4ccccc4)n2)[Si](C(C)C)(C(C)C)O[C@H]3c2ccccc2)cc(OC)c1OC, the composite z-score is reported as -0.0454.
C=CCNC(=O)[C@@H]1[C@H]2C(=O)O[C@H](c3ccccc3)[C@H](c3ccccc3)N2[C@H](c2ccc(O)cc2)[C@@]12C(=O)Nc1ccc(C#CC3=CCCCC3)cc12 showed a composite z-score of -0.0639.
Work on Cc1cccc([C@H]2C[C@H]3C(Br)=C[C@@]2(CO)C(=O)[C@]32CO2)c1 yielded a composite z-score of -0.125.
For COCCOC(=O)N1C(=O)[C@@]2(c3cc(C#CCCO)ccc31)[C@H](C(=O)N1CCN(c3ncccn3)CC1)[C@H]1C(=O)O[C@H](c3ccccc3)[C@H](c3ccccc3)N1[C@@H]2c1ccc(OCCO)cc1, the composite z-score was 0.0001.
COC(=O)[C@H](Cc1ccccc1)N1CC(C)(OC)O[C@@H](Cc2ccccc2)[C@H]1/C=C/C1CC1 (stereo not given in full) showed a composite z-score of -0.073.
In the case of CCOC(=O)C1=CCC(c2ccncc2)N(S(=O)(=O)c2ccc(C)cc2)C1 (stereo not given), the composite z-score is reported as -0.0459.
COC(=O)[C@@]1(Cc2ccc(F)cc2)[C@H]2c3cc(C(=O)N4CCCC4)n(Cc4ccc(C(F)(F)F)nc4)c3C[C@H]2CN1C(=O)c1ccccc1 showed a composite z-score of 0.16.
Work on COCCOC(=O)N1C(=O)[C@@]2(c3cc(C#CCNC(N)=O)ccc31)[C@H](c1ccccc1OCCO)N1[C@H](c3ccccc3)[C@H](c3ccccc3)OC(=O)[C@H]1[C@@H]2C(=O)N1CCCCCCC1 yielded a composite z-score of 0.0495.
For CCCCC(=C=CC[C@@H](O)c1ccccc1OCCO)C[C@@H](O)c1ccccn1, the composite z-score was -0.102.
For O=C(NCC(F)(F)F)[C@@H]1c2ccccc2C(=O)N(Cc2cc(C(F)(F)F)cc(C(F)(F)F)c2)[C@H]1c1ccc(CO)cc1, the composite z-score was -0.203.
In the case of CC(CO)N1C(=O)[C@@H]2[C@H]3C(=O)OCC=C[C@H]3OC23C=CCN(c2ccc4ccccc4c2)C(=O)[C@@H]13 (stereo not given in full), the composite z-score is reported as -0.149.
